From ChEMBL document CHEMBL3988442, “University of Dundee, Small-Polar-MMV Screening Library” (2021) come the findings set out here.

Molecules are shown by their SMILES. In all, about 48,000 compounds went through this assay and about 13,000 (27%) showed an effect of 50% or more. The list shows a part of the results.

For this test, the system named is Wolbachia pipientis. As to the kind of experiment: Anti-Wolbachia Cell-Based Screen. The conditions noted are these: 5 µM. Format: functional. Details: scale not given: in the data most compounds retested in dose-response had high values.
`O=C(c1ccncc1)N1CCc2c(COCC3CC3)cncc2C1`: the “Percent Effect” value was determined as -2.638%. Regarding `COCCC(=O)Nc1nccn1Cc1ccc(Br)cc1`, the “Percent Effect” value was -0.6439%.

As to `CCc1cnc(C)nc1N(C)CCCc1cnn(C)c1`, the “Percent Effect” value is recorded as 93.68%. As to `CCNC(=O)C1CCCN(C(=O)Nc2ccc3c(c2)CCCN3C)C1` (centres undefined), the “Percent Effect” value is -0.07324%. For the compound `CCc1cnc(N2C[C@H]3C[C@H](C(=O)NCC(C)C)[C@@H](C2)O3)nc1`, the “Percent Effect” value is on record as -2.395%. For the compound `Cc1ncoc1C(=O)N1CCCC(C(=O)c2cccc(OC(C)C)c2)C1` (centres undefined), the “Percent Effect” value is -0.1018%. Take `CCOC(=O)C1CCN(C(=O)CN2CCCC2c2ccccc2C)CC1` (centres undefined): the “Percent Effect” value is recorded as -25.1%.

In the case of `CN(C)c1ccccc1C(=O)N1C[C@@H](CN2CCOCC2)[C@@H](CO)C1`, the “Percent Effect” value is on record as 9.943%. Consider `O=C(O)C(F)(F)F.O=C(c1ccccc1)N1CCO[C@@H]2CN(c3cnccn3)C[C@@H]2C1`, for which the “Percent Effect” value is on record as -2.123%. With `CC(C)N1CCCC(Cc2cncc(Br)c2)CC1` (centres undefined) the figure was 135.8%; with `O=C(COC(=O)Cc1cccs1)NCc1cccc(NC(=O)C2CC2)c1`, 2.841%. Turning to `Brc1cnc(NCCCOC2CCOCC2)nc1`, the “Percent Effect” value is -7.222%. On to `Cn1nc(CN2CCOCC2)c2c1CN(Cc1ccsc1)C2.O=C(O)C(F)(F)F.O=C(O)C(F)(F)F`, for which the “Percent Effect” value is given as 1.369%. With `COc1ccc(CN2CCC3(CC(C(=O)NCC(C)C)=NO3)C2)cc1` (centres undefined) the figure was 91.98%; with `Cn1cnnc1C1CCCN(C(=O)c2cc(C3CC3)on2)C1` (centres undefined), 107.9%; with `CCc1c(C)[nH]c(C(C)(N)CC)nc1=O.Cl` (centres undefined), 22.39%. `CC(C)(C#N)c1ccc(NS(=O)(=O)CC2CCCCO2)cc1` (centres undefined): the “Percent Effect” value is -23.28%. As for `COc1ccc2c(c1)OCC(Cc1ccc(C)nc1N)C2` (centres undefined), the “Percent Effect” value is on record as 95.38%.

In the case of `CC(C)C(=O)Nc1ncn(Cc2cccc(Br)c2)n1`, the “Percent Effect” value is on record as 13.22%. For `COCC1N(S(=O)(=O)c2cn(C)cn2)[C@H]2CC[C@]1(O)CC2` (some centres undefined), the “Percent Effect” value amounted to 116.2%. With `COc1cccc(CCC2CCCN(C(=O)c3n[nH]c4c3CCC4)C2)c1` (centres undefined) the figure was 9.398%; with `CCC(NC(=O)c1ccc(COC)o1)c1nc(C(F)(F)F)cs1` (centres undefined), -11.95%; with `Cc1c(C(=O)N2CCN(C)[C@@H]3CS(=O)(=O)C[C@@H]32)[nH]c2ccc(F)cc12`, 22.59%.

For the compound `Cc1ccc(N2N=C(C(=O)NCC3CC3)S(=O)(=O)c3cccnc32)cc1`, the “Percent Effect” value is on record as 113.2%. Take `O=C(CCN1CCOCC1)NC(Cc1ccsc1)c1nccs1` (centres undefined): the “Percent Effect” value is listed as 146.7%. In the case of `O=C(NCCN1CCCCCC1)c1coc(COc2ccc(F)cc2)n1` it was -5.25%; in that of `CC(=O)N1CCC(NCc2cccnc2N(C)Cc2ccccc2)CC1`, -20.17%; in that of `Cc1nn(-c2ccccc2)c(C)c1CNC1CCc2ncnn2C1` (centres undefined), 1.377%.

As to `Cn1cc(CN2CCCC(CCc3ccc(F)cc3)C2)cn1` (centres undefined), the “Percent Effect” value was 5.496%. For the compound `Cc1ccc(N(C)C2CCN(C(=O)CCc3ccco3)CC2)nn1`, the “Percent Effect” value is -5.46%.

Consider `Cc1cccc(N2CCCC2c2nc(C)ncc2CN(C)C)n1` (centres undefined), for which the “Percent Effect” value amounted to 143.5%. In the case of `CS(=O)(=O)NCc1noc2c1CN(C(=O)C1CC1)CC2` it was 103.2%. Take `Cn1cc(CN2CCCN(C(=O)c3cn4ccccc4n3)CC2)cn1`: the “Percent Effect” value is given as 23.55%.

As for `Cn1cccc1C(O)CNS(=O)(=O)c1ccccc1Br` (centres undefined), the “Percent Effect” value was 6.296%.

Turning to `CC(O)c1cn(CC2CCN(C(=O)CN3CCCC3=O)CC2)nn1` (centres undefined), the “Percent Effect” value was -6.496%. For `CCNc1cc2c(nn1)CCN(C(=O)Cc1c(C)noc1C)C2`, the “Percent Effect” value is listed as -1.817%.

In the case of `CCS(=O)(=O)N1CCCC2(CCCN2C(=O)c2cn(C)cn2)C1` (centres undefined), the “Percent Effect” value was 0.7731%. In the case of `CCCc1cc(CNC2CCN(c3nc4ccccc4s3)CC2)on1` it was 114.2%; in that of `CC1(C)CNC(=O)c2nc(C3CCCN(S(C)(=O)=O)C3)[nH]c2C1` (centres undefined), -1.918%. As for `CC(C)N1CCC2(CC1)CC(=O)N(Cc1cc(F)cc(F)c1)C2`, the “Percent Effect” value is listed as 84.47%. Take `Cc1nn(C)cc1-c1cc(C(F)(F)F)c2c(C)nn(CC(=O)O)c2n1`: the “Percent Effect” value was 1.02%. `Cc1ccc(CN2C[C@@H]3[C@@H](C(=O)N4CCCC4)CCS(=O)(=O)[C@@H]3C2)cc1.O=C(O)C(F)(F)F`: the “Percent Effect” value is reported as -5.739%. In the case of `CN(Cc1nncn1C)c1nccc(C2CCCC2)n1` it was -0.6799%; in that of `Cc1nccc(CNC(=O)CCc2c(C)nc3cc(O)nn3c2C)n1`, 98.09%; in that of `CCc1csc(CCNC(=O)CC2CCN(C(C)C)CC2)n1`, 8.427%. Regarding `CCc1nsc(N2CCCN(C(=O)c3ccsc3)CC2)n1`, the “Percent Effect” value worked out at 9.27%. With `Cc1ncsc1C(=O)NCCCN1CCCCCC1=O`, the “Percent Effect” value is 91.19%. With `Cn1c(=O)[nH]c(=O)n2c(CC(=O)Nc3ccc(Cl)c(Cl)c3)cnc12` the figure was 103.6%; with `CCc1nc(CN2CCCC(NCc3nnc(C4CC4)n3C)C2)no1` (centres undefined), 109.6%; with `Cc1ccc(NC2CCN(C(=O)c3cc[nH]n3)CC2)nn1`, -5.889%. With `COCCNC(=O)C1(c2ccccc2C)CCOCC1`, the “Percent Effect” value is on record as 3.195%. As to `Cn1c(=O)[nH]c(=O)c2cc(C(=O)N3CCCC3C3CCCC3)cnc21` (centres undefined), the “Percent Effect” value was 9.231%. Take `O=C(COC1CCCC1)N1CCCN(c2ncccn2)CC1`: the “Percent Effect” value was determined as -14.8%. `CS(=O)(=O)NC(=O)c1cc(Cl)c2c(c1)OCCCO2`: the “Percent Effect” value was 1.063%. Turning to `Cc1ccc(C(=O)Nc2cc(C(N)=O)ccc2N2CCCCC2)cc1F`, the “Percent Effect” value is -3.619%. On to `CC(C)(C)OC(=O)N1CCCc2ccc(NCc3ccon3)cc21`, for which the “Percent Effect” value was -9.372%. Take `COCCN(C(=O)c1ccc(OC)cc1)c1ccc(C#N)cc1`: the “Percent Effect” value is on record as 3.07%. With `c1cnc(NCC2Cn3nnc(-c4ccsc4)c3CO2)nc1` (centres undefined), the “Percent Effect” value is on record as -8.794%.

As for `CN1C[C@@H](C(=O)N2CCOCC2)[C@@]2(CCc3ccccc3C(=O)N2)C1`, the “Percent Effect” value was determined as 147.9%. As for `CN1CCOC(CNC(=O)CCc2cc(F)ccc2F)C1` (centres undefined), the “Percent Effect” value turned out to be 5.661%. For `CCN1CCN(C2CCN(Cc3noc(C)n3)CC2)C1=O`, the “Percent Effect” value is on record as 2.974%. In the case of `OCCNc1nccc(-c2c[nH]nc2-c2ccncc2)n1` it was 131%; in that of `CC(C)Cc1noc(CN2CCCC(CNS(N)(=O)=O)C2)n1` (centres undefined), 6.336%; in that of `Cn1cnc2c1C(COCc1ccccc1)N(Cc1cccnc1)CC2.O=C(O)C(F)(F)F.O=C(O)C(F)(F)F.O=C(O)C(F)(F)F` (centres undefined), 3.52%. `CC(C)N1CCC2(CC1)CC(CC(N)=O)c1ccc(F)cc12.O=C(O)C(F)(F)F` (centres undefined): the “Percent Effect” value is recorded as 14.5%. Take `COc1ccc(O[C@H]2COCCN(C(=O)c3ccno3)C2)cc1`: the “Percent Effect” value was -10.22%.

In the case of `CC(=O)OCC1CCCCN1C(=O)c1ccc(Cn2ccnc2)o1` (centres undefined), the “Percent Effect” value was 0.6554%.

For the compound `CN1CC(C(=O)NC(C)(C)CNC(=O)OC(C)(C)C)CC1=O` (centres undefined), the “Percent Effect” value is -3.275%. Consider `CC(O)CNc1c(NCc2ccco2)c(=O)c1=O` (centres undefined), for which the “Percent Effect” value came to 135.5%.

As to `COCC(=O)N1CCC(=O)N(C2CCCC2)Cc2cc(F)ccc21`, the “Percent Effect” value is on record as 102.4%. As to `O=C(c1ccc(Cl)cc1)N1CCC(N2CCCNC2=O)CC1`, the “Percent Effect” value is recorded as 102%.

Turning to `CCCC(NC(=O)c1ccc(OC)cc1F)c1nnn[nH]1` (centres undefined), the “Percent Effect” value is listed as -0.1945%. Turning to `Cc1cc(C(=O)Nc2cc(C3CC3)n[nH]2)c2c(C)nn(C)c2n1`, the “Percent Effect” value turned out to be 94.33%.

Take `Cc1nnc(N2C[C@@H](Oc3ccccn3)[C@H]3OCCC[C@H]32)s1.O=C(O)C(F)(F)F.O=C(O)C(F)(F)F`: the “Percent Effect” value is -5.034%. For the compound `Cc1cc(C)n(CC2CN(Cc3nnsc3Cl)CCO2)n1` (centres undefined), the “Percent Effect” value is 2.291%.

On to `Cc1cc(C)c(CNC(=O)NCC2CCCN2C)c(=O)[nH]1` (centres undefined), for which the “Percent Effect” value turned out to be -15.32%. For `CCn1cnnc1C1CCN(C(=O)c2ccoc2C)CC1`, the “Percent Effect” value is on record as 104.9%. In the case of `CC(=O)N1C[C@@H](c2ccsc2)[C@@H]2CN(CC3CCCCC3)CC[C@@H]21` it was 84.31%. With `O=C1N(CCC2CCCCC2)CCCC1(O)CNCCc1ccccc1` (centres undefined), the “Percent Effect” value is recorded as 4.403%. Regarding `CCN(CC)C(=O)Cn1cc(C(=O)NCCc2nc(C)c(C)s2)nn1`, the “Percent Effect” value was -0.7768%. In the case of `CCS(=O)(=O)N1CCOC2(COCCN(c3nccs3)C2)C1` (centres undefined), the “Percent Effect” value is recorded as 11.05%. In the case of `NC(=O)CCC1CCCN(c2ccc3ccc(F)cc3n2)C1` (centres undefined) it was 91.08%. As to `O=c1[nH]nc(SCC2CCCO2)n1C1CC1` (centres undefined), the “Percent Effect” value worked out at -2.947%. Turning to `Cn1c(C2CC2)nc2c1CCN(CC(=O)NC1CCCCNC1=O)C2` (centres undefined), the “Percent Effect” value is listed as -7.835%. For the compound `Cc1nnc2n1CCN(C(=O)c1cc(C)n(-c3ccccn3)c1C)C2`, the “Percent Effect” value is listed as -6.785%. Regarding `Cc1cnn(CC(C)NCc2csc(-c3ccsc3)n2)c1` (centres undefined), the “Percent Effect” value came out at 2.803%. With `CC(C)Cc1cc(CNC(=O)C2CCCN(C(=O)N(C)C)C2)no1` (centres undefined) the figure was 1.053%; with `Cn1cnc2c1C(COCC1CCOCC1)CN(C(=O)c1ccco1)C2.O=C(O)C(F)(F)F` (centres undefined), -6.702%; with `CC(C)C1SCC(=O)Nc2c1cnn2-c1ccc(Cl)cc1` (centres undefined), 114.3%. As to `CN1N=C(C(=O)N2CCN(c3ncccn3)CC2)CCC1=O`, the “Percent Effect” value is 16.67%. In the case of `CCOCC(=O)N1C[C@@H]2CCN(c3cnccn3)C[C@@H]2C1.O=C(O)C(F)(F)F`, the “Percent Effect” value was 110.3%. Consider `CCC[C@H]1CN(C2CCOCC2)C[C@@H]1NC(=O)CCc1cnccn1`, for which the “Percent Effect” value was -6.675%.

As to `O=C1CCc2cc(S(=O)(=O)NCc3cc4n(n3)CCCNC4)ccc2N1`, the “Percent Effect” value is -2.764%. As for `CN(CC1(O)CCCC1)C(=O)c1cccc(Nc2cnccn2)c1`, the “Percent Effect” value was 136.4%.

Regarding `Cc1ccc(S(=O)(=O)N2CCOCC2C#N)cc1Br` (centres undefined), the “Percent Effect” value is -3.449%. In the case of `COc1ccc(-c2nc(CN3CCOCS3(=O)=O)c(C)o2)cc1`, the “Percent Effect” value is listed as 1.396%. In the case of `Cn1cnc2c1C(C(=O)N1CCCC1)N(S(C)(=O)=O)CC2` (centres undefined) it was 3.413%; in that of `CC(C)OCCC(=O)Nc1cccc(N2CCN(CC3CC3)CC2)c1`, -21.21%; in that of `Cc1nonc1CN(C)c1nc(-c2ccco2)nc2c1CCN(C)CC2`, 97.89%.
